Source: article PMC4336329 (PLoS ONE, 2015)
Among all 310,000 compounds or so, about 14,000 (4.5%) showed an effect of 50% or more. The effect is printed as a negative number. The sample holds strong results, similar compounds and a random draw of the others, so the mix is not that of the screen.

target: human ether-à-go-go-related gene (hERG) potassium channel (human, UniProt Q12809); assay: primary screen, population patch clamp on CHO cells stably expressing hERG; higher = less effect of the substance
Sequence (Q12809 whole entry, looked up): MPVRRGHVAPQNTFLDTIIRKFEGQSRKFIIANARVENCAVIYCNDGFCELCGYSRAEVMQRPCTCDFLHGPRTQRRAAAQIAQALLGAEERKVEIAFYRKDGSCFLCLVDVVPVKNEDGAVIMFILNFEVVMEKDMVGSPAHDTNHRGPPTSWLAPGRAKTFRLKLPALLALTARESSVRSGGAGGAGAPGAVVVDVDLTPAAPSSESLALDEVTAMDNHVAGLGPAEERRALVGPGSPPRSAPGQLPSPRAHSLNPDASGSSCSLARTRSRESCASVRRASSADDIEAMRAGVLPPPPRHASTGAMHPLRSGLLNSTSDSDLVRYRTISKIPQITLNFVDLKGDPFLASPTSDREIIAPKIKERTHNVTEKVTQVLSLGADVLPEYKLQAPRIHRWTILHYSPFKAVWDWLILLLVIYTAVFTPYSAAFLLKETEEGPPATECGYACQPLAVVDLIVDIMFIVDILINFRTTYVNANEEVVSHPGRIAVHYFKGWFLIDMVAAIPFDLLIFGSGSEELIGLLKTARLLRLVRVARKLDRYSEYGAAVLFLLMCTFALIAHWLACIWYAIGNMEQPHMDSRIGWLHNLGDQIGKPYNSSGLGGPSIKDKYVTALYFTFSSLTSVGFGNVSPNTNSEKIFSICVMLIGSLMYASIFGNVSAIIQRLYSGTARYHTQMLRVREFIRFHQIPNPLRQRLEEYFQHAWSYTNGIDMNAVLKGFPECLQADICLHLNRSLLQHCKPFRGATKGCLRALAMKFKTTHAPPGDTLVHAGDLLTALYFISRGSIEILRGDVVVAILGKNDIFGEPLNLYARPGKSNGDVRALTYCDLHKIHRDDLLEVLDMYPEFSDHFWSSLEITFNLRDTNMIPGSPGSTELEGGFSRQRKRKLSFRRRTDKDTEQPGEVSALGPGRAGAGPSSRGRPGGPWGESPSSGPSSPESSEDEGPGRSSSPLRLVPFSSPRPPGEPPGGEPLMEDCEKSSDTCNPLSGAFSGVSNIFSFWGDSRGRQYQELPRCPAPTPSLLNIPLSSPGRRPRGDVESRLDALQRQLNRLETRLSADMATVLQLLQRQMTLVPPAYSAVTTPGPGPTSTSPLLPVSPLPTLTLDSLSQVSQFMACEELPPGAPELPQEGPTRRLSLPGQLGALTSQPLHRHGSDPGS
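Note: peak tail current of the secondary pulse compared with the same well before compound.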

Compound	hERG current change (%, negative = inhibition) at 10uM
CC(OC(=O)CC1CC2CCC1C2)C(=O)Nc1ccc(C(N)=O)cc1 (centres unmarked)	-16%
O=c1cc(-c2ccccc2)[nH]c2ccc(F)cc12	5.52%
O=C(CN1CCN(S(=O)(=O)c2ccc(F)cc2)CC1)Nc1ccc(Cl)cn1	-62.7%
O=C(c1ccccc1)c1ccc(C(=O)N2CCN(c3ccc(F)cc3)CC2)o1	-78.4%
COC(=O)c1ccc([C@@H]2C[C@H]3CN(Cc4cccnc4)C(=O)[C@]34CCCN24)cc1	-1.19%
Cc1cc(SCC(=O)OCC(=O)N(C)c2ccccc2)nc2ccccc12	-22.8%
CCCCCCCN1CCC(=O)N([C@H](CO)Cc2ccccc2)CC1	-78.8%
CC(=O)c1sc(NC(=O)CCOc2ccccc2)nc1C	5.9%
Cc1ccc(C)c(SCC(=O)Nc2cccnc2Cl)c1	0.545%
CCOC(=O)N1CCN(S(=O)(=O)c2ccc(C)cc2)CC1	17.9%
Cc1cc(-c2cc(-c3ccc(Cl)cc3)nc(N)c2C#N)co1	-1.55%
Cl.c1ccc(CN2C3=NCCCN3c3ccccc32)cc1	-57.5%
COC(=O)c1cc(C#N)c(=O)[nH]c1C	20.3%
CCOC(=O)c1c(C)[nH]c(C)c1S(=O)(=O)N(C)CC(=O)Nc1cc(C)ccc1OC	-24.7%
COc1cccc(CNC(=O)CC2C(=O)NCCN2CCCc2ccccc2)c1 (centres unmarked)	-6.17%
COc1ccccc1S(=O)(=O)Cc1ccc(C(=O)NCCN2CCCCCC2)o1	2.78%
CC1CCC(NS(=O)(=O)c2ccc(N3CCCC3=O)cc2)CC1 (centres unmarked)	1.51%
O=C(c1cc(-c2ccc(Cl)cc2)n(-c2ccc(Cl)cc2Cl)n1)N1CCOCC1	-79.6%
CC(C)N1CCN(Cc2ccc3c(c2)OCCO3)CC1CCO (centres unmarked)	3.63%
CCC1(CCc2ccncc2)C(=O)NC(=O)NC1=O	-4.69%
O=C(/C=C/c1cccs1)Nc1sc2c(c1C(=O)O)CCCC2	28.5%
O=C(Nc1ccc(S(=O)(=O)N2CCCCC2)cc1)c1ccco1	-10.7%

Compound	hERG current change (%, negative = inhibition) at 10uM
CCCN1C2=C(C(=O)CCC2)C(c2ccc(O)c(Br)c2)C2=C1CCCC2=O	-18.1%
O=[N+]([O-])c1ccc(CN2CCN(Cc3c[nH]c4ccccc34)CC2)cc1	-77.8%
CC(=O)COC(=O)C1=NN(c2ccccc2)C(=O)CC1	23.7%
Cc1nn(CCC#N)c2c1P(=S)(N1CCCC1)OC(c1ccc(F)cc1)=N2 (centres unmarked)	-7.21%
O=C(NCCCn1ccnc1)C(Cc1ccccc1)N1C(=O)c2ccccc2C1=O (centres unmarked)	-34.5%
NC(=O)CN1C(=O)C(=O)N(Cc2ccccc2Cl)C1=O	8.45%
CCN(CC)S(=O)(=O)c1cc(NC(=O)Cc2n[nH]c(=O)c3ccccc23)ccc1C	-21.2%
CCOC(=O)N1CCN(C(=O)C2CCN(C(=O)c3cc4sccc4n3CC)CC2)CC1	-28.8%
COc1ccc(OCCOC(=O)c2ccc(F)c(S(=O)(=O)N3CCOCC3)c2)cc1	-13.8%
COc1ccccc1CN(C(=O)c1ccco1)C(C(=O)NC1CCCC1)c1ccncc1 (centres unmarked)	-8.04%
O=C(CCCN1C(=O)/C(=C\c2ccccc2)SC1=S)Nc1ccc(O)cc1C(=O)O	18.1%
Cc1nc2sccn2c(=O)c1S(=O)(=O)N1CCN(c2ccccc2)CC1	-11.2%
Cc1ccc(CSC2=Nc3ccccc3C3=NC(CCC(=O)NCc4ccco4)C(=O)N23)cc1 (centres unmarked)	-68.8%
Nc1nc(Cl)nc2ccc(Br)cc12	7.87%
Cc1cc(N2CCN(c3nnnn3-c3ccccc3)CC2)n2ncnc2n1	-60.2%
Cc1nc(NC(=O)c2cccnc2Cl)sc1C	4.14%
COc1cc(CCC(C)NCc2ccccc2)ccc1O (centres unmarked)	-3.87%
CC(C)Oc1ccccc1-c1cc(C(=O)N/N=C/c2cccnc2)c2ccccc2n1	-51.1%
COc1cc(OC)c(C2=NOC(C(=O)NCc3cccnc3)C2)cc1Cl (centres unmarked)	13%
O=C(c1ccc(C#Cc2ccccc2)o1)N1CCN(c2ccccn2)CC1	-6.76%
Cc1ccc(C(O)c2ccc(-n3ccnc3)cc2)cc1 (centres unmarked)	-1.74%
O=C(COC(=O)c1ccc(O)cc1)Nc1cc(C(F)(F)F)ccc1N1CCOCC1	-25%

Compound	hERG current change (%, negative = inhibition) at 10uM
COc1ccc(C2=CSC3=NCCN23)cc1Cl	-2.92%
Cc1onc(-c2ccccc2)c1CNS(=O)(=O)c1cccc(Cl)c1	-7.19%
Cc1csc(C(C#N)C(=O)c2ccncc2)n1 (centres unmarked)	19.2%
CC(C)CC(=O)Nc1nnc(S(=O)(=O)N2CCCCCC2)s1	-15%
COc1ccc(C(C)(C)C)cc1NC(=O)C1C2C=CC(C2)C1C(=O)O (centres unmarked)	12.5%
Cc1nc(NCCN)c(C#N)c2c1COC(C)(C)C2	16%
O=C(Cn1c(SCC(=O)N2CCCc3ccccc32)nc2ccccc21)N1CCCC1	-13.2%
O=C(O)C(=O)O.c1ccc(-c2ccccc2OCCOCCN2CCOCC2)cc1	6.15%
CCOc1ccc(N2C(=O)CC(NCC3CCCO3)C2=O)cc1 (centres unmarked)	2.22%
COc1ccc(S(=O)(=O)N2CCC(N3CCN(Cc4ccccc4)CC3)CC2)cc1.O=C(O)C(=O)O	-39.2%
CC(C)N(Cc1ccccc1)CC(O)COc1ccc(S(=O)(=O)N2CCOCC2)cc1Cl (centres unmarked)	-32.3%
COc1ccc(NC(=O)CCc2nnc3ccc(NCc4ccco4)nn23)cc1	1.15%
COc1ccc(/C=C/CN2CCCC(CCC(=O)NCc3ccc(F)c(F)c3)C2)cc1 (centres unmarked)	-72.8%
O=C(/C=C/c1ccccc1)N(Cc1cccc(Cl)c1)C1CCS(=O)(=O)C1 (centres unmarked)	-25.6%
CCN(CC)CCN(C(=O)c1ccc(N2C(=O)CCC2=O)cc1)c1nc2cc3c(cc2s1)OCO3.Cl	-44.6%
Cn1c(CN2CCCCC2)nc2cc(NC(=O)c3ccc(Cl)cc3)ccc21	-59.8%
CS(=O)(=O)N(CC(=O)NCCSCc1cccc(Cl)c1)c1ccccc1F	-20.2%
CC(OC(=O)c1nc(-c2ccccc2)n(-c2ccccc2)n1)C(=O)Nc1cc(Cl)cc(Cl)c1 (centres unmarked)	-6.35%
CCOc1ccccc1N1CC(C(=O)Nc2ccccc2N2CCOCC2)CC1=O (centres unmarked)	12.5%
CN1CC(=O)NC1=NC(=O)C12CC3CC(CC(C3)C1)C2	-8.73%
O=C1CC(N(C(=O)c2ccco2)c2cccc(Cl)c2)C(=O)N1c1cccc(Cl)c1 (centres unmarked)	-19.7%
N#Cc1ccc(C2=CC(=O)C[C@H](c3ccc(Cl)cc3)C2)cc1	-71.9%

Compound	hERG current change (%, negative = inhibition) at 10uM
Cc1cccc(CSc2nc3nc(C)cc(C)n3n2)c1	-27.9%
CCCCn1c(=O)n(C)c(=O)c2c3c(sc21)COC(C)(C)C3	-11.1%
Cc1ccc2nc(NC(=O)CSCC(=O)OCC(=O)c3ccc(Br)cc3)sc2c1	16.5%
c1ccc(CCC2CCCCN2Cc2nc(-c3ccc4c(c3)OCO4)no2)nc1 (centres unmarked)	-55.7%
CCCN(CCC)CCCNC(=S)Nc1ccc2nc3n(c(=O)c2c1)CCCCC3	6.36%
CN(Cc1ccc(F)cc1)C(=O)c1sccc1-c1ccccc1	0.217%
Cc1ccc(C(CNC(=O)c2ccc(Br)o2)N2CCN(C)CC2)cc1 (centres unmarked)	-60.4%
Cc1ccc(-n2nc(C)c(/C=N/NC(=O)c3cccs3)c2Cl)cc1	5.12%
COc1ccc(NC(=O)C2C(=O)N(C)C3(C)CC2c2ccccc2O3)cc1 (centres unmarked)	-13.5%
c1csc(-c2nnc(N3CCOCC3)c3ccccc23)c1	-32.1%
C/C=C(/C)C(=O)Nc1cccc(C2=NOC3(C2)C[C@@H](C(N)=O)N(C(=O)CCCCC)C3)c1 (some centres unmarked)	-40.1%
CCn1cc(C(=O)N2CCN(c3ccccn3)CC2)c2cc(OC)c(OC)cc2c1=O	-14.4%
COc1ccc(-n2c(-c3ccc(Br)cc3)c[n+]3c2SC(C)C3)cc1.[Br-] (centres unmarked)	-72.6%
CCN1CCN(c2cc(C)c3cc(NC(=S)NCc4cccs4)ccc3n2)CC1	-59.7%
CCOC(=O)C1(CCc2ccccc2)CCN(Cc2csc(C(C)=O)c2)CC1	-74.8%
Cc1ccc2sc(N(CCN(C)C)C(=O)c3ccc4ccccc4c3)nc2c1C.Cl	18.7%
Cn1c(=O)c(=O)n(C)c2cc(N3CCCC3)c(NS(=O)(=O)c3ccc(F)cc3)cc21	-16.2%
CCOC(=O)c1[nH]nc2c1C(=O)N(Cc1ccccc1)C2=O	6.13%
CC1(C)CC(=O)C(C(=O)c2ccccc2)C(=O)C1Cl (centres unmarked)	3.06%
Cc1ncc(CN2CCN(CCC(C)C)C(CCO)C2)s1 (centres unmarked)	-20.1%
